GAA glycogen mod = inhibitors or activators of human alpha-glucosidase glycogen cleavage. actives 0.38% (n = 300,000). recombinant GAA, glycogen substrate, Amplex Red glucose oxidase fluorescence. P10253. Potency, µM (titrated, usually from 76.4 µM), inactives show at the top dose activity change, negative = inhibition, actives largely listed as inhibitors;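 note: potency is the fitted concentration of half-maximal effect; 0% = full enzyme reaction and -100% = no-enzyme basal signal; the screen sought inhibitors and activators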
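qHTS, 1536-well; enzyme 4 nM final; cpd up to 77 uM; substrate bovine liver glycogen 30 ug; 50 mM citrate/phosphate pH 5.0, 0.01% Tween-20; 37 C, 40 min; Amplex Red detection 45 min RT; Hill fit → AC50.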
aGal spleen mod = alpha-galactosidase A (human) modulation; human spleen homogenate, 4MU-alpha-Gal fluorescence, 40 min; Potency, µM (highest dose often 80 µM), inactives show at the top dose activity change, negative = inhibition, usual class: inhibitors; actives 0.008% (n = 240,000);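 note: potency is the fitted concentration of half-maximal effect; 0% = enzyme with vehicle and -100% = no enzyme basal signal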
Target sequence (P06280 32-429 limits assumed): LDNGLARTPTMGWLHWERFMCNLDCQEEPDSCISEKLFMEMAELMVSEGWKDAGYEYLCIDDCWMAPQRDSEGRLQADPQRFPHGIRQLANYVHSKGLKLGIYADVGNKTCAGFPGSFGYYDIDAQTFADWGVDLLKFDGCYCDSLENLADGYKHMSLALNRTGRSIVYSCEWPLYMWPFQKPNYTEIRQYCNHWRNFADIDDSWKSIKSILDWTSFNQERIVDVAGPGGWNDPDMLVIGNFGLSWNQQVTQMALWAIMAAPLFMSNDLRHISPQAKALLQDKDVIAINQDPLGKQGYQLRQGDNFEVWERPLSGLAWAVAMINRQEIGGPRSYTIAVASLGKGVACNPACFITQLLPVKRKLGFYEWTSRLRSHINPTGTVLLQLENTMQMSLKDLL
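Human spleen homogenate (1 ug) as enzyme source, 4-methylumbelliferyl-alpha-D-galactopyranoside 1 mM final, citrate/phosphate pH 5.0 with 0.01% Tween-20. Compounds 40 min at 37C, NaOH/glycine stop; fluorescence Ex 365/Em 440, Hill-fit AC50.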
GAA inh = alpha-glucosidase (human) inhibition; Potency, µM (doses to about 76.9 µM), without a hit: top-dose activity change, negative = inhibition, most hits filed as inhibitors; actives 0.005% (n = 200,000); P10253; purified human GAA, 4-MU-alpha-glucoside fluorescence; AID 1466;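 note: potency is the fitted concentration of half-maximal effect; plate controls were uninhibited enzyme wells for no effect and no-enzyme background for full effect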
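Enzyme (4 nM final) mixed with compound (up to 77 uM), then 4-MU-alpha-D-pyranoside (400 uM final) added; 20 min at room temperature, pH 5.0. Reaction stopped at pH 10, fluorescence read, AC50 derived by Hill fit.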
aGlu spleen mod = inhibits or activates alpha-glucosidase in human spleen homogenate. P10253. human spleen homogenate, 4-MU-alpha-glucoside fluorescence. Potency, µM (top dose mostly 79.9 µM), inactives show at the top dose activity change, negative = inhibition, usual class: inhibitors. actives 0.006% (n = 240,000). AID 2112;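 note: potency is the fitted concentration of half-maximal effect; 0% = enzyme with vehicle and -100% = no enzyme basal signal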
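Compounds were titrated against alpha-glucosidase in spleen homogenate at pH 5.0, with 1 mM 4-methylumbelliferyl substrate for 40 min at 37 C. Reactions were quenched with pH 10 NaOH/glycine and fluorescence measured.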
GLA inh pH 4.5 = inhibitors of human alpha-galactosidase A at pH 4.5. purified enzyme, 4-MU-alpha-Gal fluorescence, pH 4.5. activity change, negative = inhibition, % at 105 µM. 230,000 tested, under 10 active. AID 1467;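 note: 0% = full activity with enzyme and -100% = basal without enzyme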
* = called active by the depositor; ? = inconclusive; nt = no result shown; [ ] = remark or other dose. Rows were chosen to be rich in hits. Some 0.4% of all compounds tested hit in one or more screens of this group. Calls come from the whole dose curve; as a rule, active = well fitted curve in the direction sought with a large enough effect; inconclusive = small, poorly fitted or top-dose-only effect, or another doubt; inactive = no such curve, though single readings can be large; an effect the other way counts as inactive or inconclusive.

SMILES	GAA glycogen mod	aGal spleen mod	GAA inh	aGlu spleen mod	GLA inh pH 4.5
CC(=O)OC(C(=O)c1ccccc1)c1ccccc1 (stereo not given)	nt	-13.8%	nt	2.4%	nt
COc1ccc(O)c(CNn2c(-c3ccc(Br)cc3)nc3ccccc3c2=O)c1	-13.2%	15.4%	7.5%	-4.3%	10.8
C[C@H]1Cc2c(COc3ccccc3)nc3c(c2CO1)CN(S(=O)(=O)c1ccc(Cl)c2nonc12)CC3	nt	-0.9%[17.5 µM]	nt	-7.8%[17.4 µM]	8.4
O=C(NC1=NCCS1)C1Cc2ccccc2CN1C(=O)c1ccccc1 (stereo not given)	3.98µM*	11.0%	-9.6%	-0.9%	-4.1
COc1ccc(C)cc1NC(=O)C1CCN(S(C)(=O)=O)CC1	35.5µM*	nt	nt	nt	nt
CCC1CC=CC2C1C(=O)N(Cc1ccccc1)C2c1cccc([N+](=O)[O-])c1 (stereo not given)	nt	-1.3%	nt	-9.2%	nt
CCCc1cc(=O)[nH]c(Nc2ccc(O)cc2C)n1	10µM*	nt	nt	nt	nt
CCC(C=C[C@@H]1OC(=O)C=C[C@H]1C)=C[C@H](C)CC=CC(C)=C[C@@H](C)C(=O)[C@@H](C)[C@H](O)[C@@H](C)CC(C)=CC(=O)O	nt	2.9%[3.15 µM]	nt	2.9%[3.15 µM]	-2.2
Oc1ccc(-c2nc(-c3ccc(O)c(O)c3)cs2)cc1	11.1µM*	6.1%	-9.2%	0.9%	-1.5
Cc1nc2ncccn2c1-c1csc(Nc2ccc(O)cc2)n1	22.4µM*	-1.4%	-4.1%	0.2%	-2.7
CC[C@H](C)[C@H](NC(=O)[C@H](C)NC(=O)[C@H](CC(=O)O)NC(=O)[C@H](CO)NC(=O)[C@@H](N)Cc1cnc[nH]1)C(=O)N[C@@H](Cc1ccccc1)C(=O)N[C@H](C(=O)N[C@@H](CCC(N)=O)C(=O)N[C@@H](CCC(N)=O)C(=O)N[C@@H](Cc1ccc(O)cc1)C(=O)N[C@@H](CO)C(=O)N[C@@H](CCCCN)C(=O)N[C@@H](CC(C)C)C(=O)N[C@@H](CC(C)C)C(=O)N[C@@H](C)C(=O)N[C@@H](CCCCN)C(=O)N[C@@H](CC(C)C)C(=O)N[C@@H](C)C(=O)N[C@@H](CC(C)C)C(=O)N[C@@H](CCC(N)=O)C(=O)N[C@@H](CCCCN)C(=O)N[C@@H](Cc1ccc(O)cc1)C(=O)N[C@@H](CC(C)C)C(=O)N[C@@H](C)C(=O)N[C@@H](CO)C(=O)N[C@H](C(=O)N[C@@H](CC(C)C)C(=O)NCC(=O)N[C@@H](CO)C(=O)N[C@@H](CCCNC(=N)N)C(=O)N[C@H](C(=O)N[C@@H](CO)C(=O)N1CCC[C@H]1C(=O)N1CCC[C@H]1C(=O)N1CCC[C@H]1C(N)=O)[C@@H](C)O)[C@@H](C)CC)[C@@H](C)O	nt	2.1%	nt	3.4%	nt
COc1ccc(NC(=S)N/N=C2\CC(C)(C)Oc3ccc(O)cc32)cc1	8.91µM*	-3.6%	-4.9%	-1.8%	-2.9
CC(C)CC(=O)N1CCN(S(=O)(=O)c2ccccc2)CC1	-3.4%	-1.4%	?	-7.2%	2.7
Oc1c(Cl)cc(Cl)c2c1NCCC2	14µM*	0.0%	3.4%	4.8%	-3.7
NNC(=O)c1nc(-c2ccccc2)n2c1CCCCC2	17.6µM*	1.9%	3.1%	-8.2%	3.1
COc1cccc(CNc2ncc(Br)cc2Br)c1O	24.9µM*	6.9%	-5.4%	-1.2%	-8.3
O=c1cc(-c2ccc(O)cc2)oc2cc(OC3OC(CO)C(O)C(O)C3O)c(C3OC(CO)C(O)C(O)C3O)c(O)c12 (stereo not given)	nt	4.2%	nt	-0.3%	nt
C[C@H](Cc1nc2c(cnn2-c2ccccc2Cl)c(=O)[nH]1)C(F)(F)F	nt	11.9%	nt	-3.4%	nt
C/C(CC(=O)Nc1cc(Cl)ccc1Cl)=N\NC(N)=S	9.92µM*	-12.3%	0.6%	-5.1%	1.0
COc1cc(Cl)ccc1NC(=O)COc1ccccc1C(=O)N1CCN(c2ccc(O)cc2)CC1	17.6µM*	-1.9%	0.8%	0.1%	2.5
CC(=O)Nc1nc(C)c(-c2csc(Nc3ccc(O)cc3)n2)s1	25.1µM*	1.5%	0.1%	1.5%	-0.3
CC(=O)Nc1cc(OC(C)=O)c2nonc2c1OC(C)=O	15.7µM*	-10.1%	-4.6%	-6.7%	2.2
Cc1ccc2oc(=O)c(/C=C(\O)c3ccco3)nc2c1	?	-2.5%	nt	3.0%	-8.5
CSCC[C@H](NC(=O)[C@H](CO)NC(=O)[C@H](Cc1ccc(O)cc1)NC(=O)[C@@H](N)CO)C(=O)N[C@@H](CCC(=O)O)C(=O)N[C@@H](Cc1cnc[nH]1)C(=O)N[C@@H](Cc1ccccc1)C(=O)N[C@@H](CCCNC(=N)N)C(=O)N[C@@H](Cc1c[nH]c2ccccc12)C(=O)NCC(=O)N[C@@H](CCCCN)C(=O)N1CCC[C@H]1C(=O)N[C@H](C(=O)NCC(=O)N[C@@H](CCCCN)C(=O)N[C@@H](CCCCN)C(=O)N[C@@H](CCCNC(=N)N)C(=O)N[C@@H](CCCNC(=N)N)C(=O)N1CCC[C@H]1C(=O)N[C@H](C(=O)N[C@@H](CCCCN)C(=O)N[C@H](C(=O)N[C@@H](Cc1ccc(O)cc1)C(=O)N1CCC[C@H]1C(=O)N[C@@H](CC(N)=O)C(=O)NCC(=O)N[C@@H](C)C(=O)N[C@@H](CCC(=O)O)C(=O)N[C@@H](CC(=O)O)C(=O)N[C@@H](CCC(=O)O)C(=O)N[C@@H](CO)C(=O)N[C@@H](C)C(=O)N[C@@H](CCC(=O)O)C(=O)N[C@@H](C)C(=O)N[C@@H](Cc1ccccc1)C(=O)N1CCC[C@H]1C(=O)N[C@@H](CC(C)C)C(=O)N[C@@H](CCC(=O)O)C(=O)N[C@@H](Cc1ccccc1)C(=O)O)C(C)C)C(C)C)C(C)C	nt	-6.5%	nt	-14.2%	nt
c1ccc2c(c1)Nc1ccncc1S2	17.6µM*	-11.6%	nt	2.2%	0.1
SMILES	GAA glycogen mod	aGal spleen mod	GAA inh	aGlu spleen mod	GLA inh pH 4.5
CCCCS(=O)(=O)N1CCc2nc(-c3ccc(OC)cc3C)c3c(c2C1)CO[C@@H](c1ccccc1)C3	nt	-0.3%[17.5 µM]	nt	4.0%[17.4 µM]	4.9
CCOc1ccc(NCC(=O)Nc2ccc(Cl)cc2C)cc1	?	-3.3%	4.3%	1.7%	-3.6
CC(C)C[C@H](N)C(=O)N[C@H](C(=O)N[C@@H](CCCN=C(N)N)C(=O)N[C@H](CS)C(=O)NCC(=O)N[C@@H](CCCCN)C(=O)N[C@@H](Cc1cnc[nH]1)C(=O)N[C@@H](CO)C(=O)N[C@@H](CCCN=C(N)N)C(=O)O)C(C)C	nt	0.0%	nt	4.5%	nt
Cc1ccc2c(c1)N(CCCC(=O)NCc1cccc(F)c1)C(=O)CO2	44.7µM*	nt	nt	nt	nt
CCC(=O)Nc1sc2c(c1C#N)CCC2	7.6%	5.2%	1.8%	1.0%	7.6
C/C(CC(=O)Nc1ccc(C)c(Cl)c1)=N\NC(=O)c1ccncc1	-23.4%	-1.9%	-4.2%	nt	-6.7
COc1cc(CNc2ccc3c(c2)CCC3)cc(OC)c1O	25.1µM*	-9.8%	5.2%	-17.2%	3.1
Cc1ccc(CNC(=O)CCN2C(=O)COc3ccc(C)cc32)cc1	10.8%[76.3 µM]	nt	nt	nt	nt
Cc1nn(-c2ccccc2)c2[nH]c(=O)c(CNc3ccc(N4CCOCC4)cc3)cc12	19.8µM*	2.6%	4.7%	-4.6%	2.9
COc1c(-c2coc3cc4c(cc3c2=O)CC(O)C(C)(C)O4)ccc2c1C=CC(C)(C)O2 (stereo not given)	nt	14.4%	nt	9.2%	-14.3
O=C1NC(=O)/C(=C/c2cccc3ccccc23)S1	1.6%[76.3 µM]	nt	nt	nt	nt
[O-][n+]1onc2c1CCC1N(O)C(c3ccccc3)CC21O (stereo not given)	28µM*	-9.4%	0.7%	-2.0%	-6.1
C=C/C1=C/Cc2ccccc2C(C[N+](=O)[O-])C(C(=O)OC)(C(=O)OC)C1 (stereo not given)	nt	21.2%[17.5 µM]	nt	2.1%[17.4 µM]	nt
CCOc1ccc(S(=O)(=O)Nc2ccccc2SC)cc1	0.5%	-6.8%	-6.4%	-5.5%	-5.2
C=C1CC[C@H](O)C/C1=C/C=C1\CCC[C@]2(C)C([C@H](C)CC[C@@H](O)C(C)(C)O)CC[C@@H]12 (stereo not given in full)	nt	0.2%	nt	-1.9%	nt

Assay outcomes deposited in PubChem BioAssay by National Center for Advancing Translational Sciences (NCATS).
